Sampled rows, rich in hits. Any-hit rate of the full collection: about 19%.
HT1080NT lethal = kills 2HG-producing HT-1080-NT fibrosarcoma cells. HT-1080-NT fibrosarcoma viability, CellTiter-Glo ATP luminescence, 48 h. Potency, µM (series often up to 46.1 µM), for inactives: at the top dose activity, negative = less viability, hits mostly cytotoxic. 360,000 tested, 1.6% active. AID 686970;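 also: NT is the 2HG producing partner of a matched IDH1 knockdown line; potency is read from the fitted curve at half-maximal effect; 0% = DMSO-treated cells and -100% = media-only wells without cells; nearly all actives have a fitted effect of over 55% in size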
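750 cells/well, RPMI + 5% FBS; 2 h settle, compound pin-transfer, 48 h at 37 degrees C. CellTiter-Glo 10 min RT, luminescence. Normalized to DMSO and media-only wells.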
IL-1B inflam inh = inhibitors of inflammasome signaling (IL-1 beta secretion) | THP-1 LPS/ATP IL-1B secretion, AlphaLISA, 16 h; hits give low values | activity change, % at 57.5 µM | 360,000 tested, 4.7% active | AID 743279; in the data active = activity change below about -50%; inconclusive = mostly about -30% to -49%
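Secreted IL-1B measured by AlphaLISA bead assay after 16 h compound exposure of THP-1 cells; compounds (final up to 57.5 uM) added 1 h before LPS (250 ng/mL) and ATP (1.25 mM) stimulation; lower signal means less secretion.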
TDP1 cell noCPT = qHTS for Inhibitors of human tyrosyl-DNA phosphodiesterase 1 (TDP1): qHTS in cells in absence of CPT | Potency, µM (highest dose often 46.2 µM), for inactives: top-dose activity change, negative = growth inhibition, most hits filed as inhibitors | 420,000 tested, 15% active | DT40 Tdp1-/- hTDP1 cells, no CPT, ATP luminescence, 48 h; also: potency is read from the fitted curve at half-maximal effect; nearly all actives have a fitted effect of over 55% in size
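Chicken DT40 Tdp1-/- cells stably complemented with human TDP1 were seeded at 400 cells/well with DMSO in place of 20 nM camptothecin. After compound pinning, cells grew at least 48 hr at 37 °C; viability read by CellTiter-Glo luminescence.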
HT1080 IDH1KD tx = toxicity to HT-1080 IDH1 knockdown cells (counter line); HT-1080 IDH1 knockdown viability, ATP luminescence, 48 h; Potency, µM (highest dose often 46.1 µM), for the others: at the top dose activity, negative = toxicity, hits mostly cytotoxic; 360,000 tested, 2% active; AID 686971;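 also: potency is read from the fitted curve at half-maximal effect; 0% = DMSO wells and -100% = cell-free medium wells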
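IDH1KD HT-1080 cells, 750/well, RPMI + 5% FBS; compound pinned after 2 h settling; 48 h, 37 °C; CellTiter-Glo luminescence; % activity normalised to DMSO and no-cell wells; curves fitted, classed by r2 and efficacy.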
DT40 TDP1 CPT = growth inhibition of DT40 Tdp1-/-;hTDP1 cells with camptothecin (screen for TDP1 inhibitors) | chicken DT40 Tdp1-/-;hTDP1 cells + 20 nM CPT, ATP luminescence, 48 h | Potency, µM (series often up to 46.2 µM), for inactives: at the highest dose activity change, negative = growth inhibition, hits mostly inhibitors | 420,000 tested, 12% active; also: potency is read from the fitted curve at half-maximal effect; nearly all actives have a fitted effect of over 55% in size
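Chicken DT40 Tdp1-/- cells stably complemented with human TDP1 were seeded at 400 cells/well in medium containing 20 nM camptothecin, exposed to pin-transferred compounds, and grown at 37 °C for at least 48 hr. Viability was read as ATP luminescence.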
An asterisk follows results filed as active; u = inconclusive; x = no result shown. Unless noted, calls follow the shape of the dose curve; as a rule, active = well fitted curve in the direction sought with a large enough effect; inconclusive = small, poorly fitted or top-dose-only effect, or another doubt; inactive = no such curve, though single readings can be large; an effect the other way counts as inactive or inconclusive. Unless noted, % is scaled to controls: 0 for no effect and ±100 for the full control effect.

SMILES	HT1080NT lethal	IL-1B inflam inh	TDP1 cell noCPT	HT1080 IDH1KD tx	DT40 TDP1 CPT
O=C(c1cc2ccccc2[nH]1)c1cc2cc(O)ccc2[nH]1	x	x	15.8µM*	x	u
COc1cc(C)ccc1OCc1cc(C(=O)N2CCC(c3ccc(F)cc3)C2)no1 (stereo not given)	3.7%	6.7	2.31µM*	0.0%	u
CN(c1cccc(NC(=O)CN(c2ccc(C34CC5CC(CC(C5)C3)C4)cc2)S(C)(=O)=O)c1)S(C)(=O)=O	u	-4.7	20.6µM*	20µM*	18.4µM*
COc1ccccc1N1CCN(C(=O)c2[nH]c(C(F)(F)F)nc2-c2ccccc2)CC1	1.3µM*	82.7	5.8µM*	0.82µM*	6.51µM*
Cc1cc(N2CCN(C)CC2)nc2ccc(NC(=S)NCc3cccs3)cc12	18.4µM*	-77.4*	u	23.1µM*	u
COc1ccc(C2=C(C)C(N3CCC(C(=O)NCc4ccco4)CC3)=NS2(=O)=O)cc1	x	x	u	x	-27.5%
Cc1ccc(-c2nc3ccccc3o2)cc1NC(=O)c1cccc2c(Cl)cccc12	x	x	-23.4%	x	u
CCCNC(=O)Cn1nc(-c2ccc(C)c(C)c2)c2cnc3ccc(F)cc3c21	x	x	-20.8%	x	u
CN1CCC(C(=O)N2CCCC(C(=O)c3ccc4c5c(cccc35)CC4)C2)CC1 (stereo not given)	-18.4%	-11.8	18.4µM*	-21.8%	u
Cc1ncoc1C(=O)NC1CCCc2c1cnn2-c1cc(F)cc(F)c1 (stereo not given)	5.6%	27.0	25.9µM*	0.0%	-29.0%
CC(=O)OC1(C(C)=O)CCC2C3CC(Cl)C4=CC(=O)CCC4(C)C3CCC21C (stereo not given)	-10.8%	-23.5	23.1µM*	-9.7%	u
Cc1ccc(NS(=O)(=O)c2ccc(-n3cccn3)cc2)cc1Cl	-1.4%	7.6	u	-5.4%	u
COC(=O)c1cn([C@@H]2C[C@@H](C(=O)N3CCCCCC3)N(Cc3cc4ccccc4s3)C2)nn1	x	x	-26.5%	x	-28.7%
O=C(CSc1ncnc2ccccc12)c1ccc2c(c1)OCCO2	u	-30.0	18.4µM*	-26.9%	18.4µM*
CC(C)Cc1nc2oc3c(NCCCN4CCOCC4)ncnc3c2c2c1CCC2	8.4%	-59.2*	u	-4.3%	15.8µM*
CN1CCN(c2ccc(Cl)cc2NC(=O)c2ccc(S(=O)(=O)N(C)C)cc2)CC1	-13.7%	u	u	-12.7%	18.4µM*
COc1cc(-n2c(=O)c3ccccc3n(Cc3cccc(F)c3)c2=O)cc(OC)c1OC	2.3%	u	1.2%	-2.0%	-2.7%
Cc1ccc(C(=O)N2CCN(Cc3ccccc3)CC2)o1	-3.6%	-15.5	-2.4%	-1.9%	-6.4%
Cc1ccccc1-c1ccccc1CN1[C@@H](C(C)C)COCCS1(=O)=O	0.0%	-14.1	18.4µM*	-2.3%	u
O=C(C1CCC(CNc2c(N3CCCCC3)c(=O)c2=O)CC1)N1CCc2ccccc2C1 (stereo not given)	-5.2%	-7.2	16.4µM*	-10.0%	u
O=C(NCCc1ccccc1)C(=O)NCCC1CCCCN1S(=O)(=O)c1ccccc1 (stereo not given)	-0.6%	u	u	-1.8%	u
Cc1ccc(Cn2nnnc2CN2CCC(c3nc4ccc(Cl)cc4[nH]3)CC2)cc1	-11.1%	-81.4*	2.31µM*	u	2.59µM*
Cc1c(NC(=O)Nc2ccccc2Cl)c(=O)n(-c2ccccc2)n1C	-6.8%	-13.6	5.6%	3.3%	-3.1%
O=C(/C=C/c1ccccc1)Nc1ccc(C(=O)N2CCCCC2)cc1	-11.1%	-20.4	u	-10.4%	u
COC(=O)c1cc(CN2CCN(c3ccccc3)CC2)ccc1O	7.4%	31.2	-7.5%	13.2%	3.3%
COc1ccc(S(=O)(=O)NCC2CCCO2)cc1NC(=O)c1ccc(Cl)cc1 (stereo not given)	-5.3%	-18.0	-28.7%	-3.5%	-17.7%
O=C(NCc1ccccc1Cl)C1CCN(S(=O)(=O)c2ccc3c(c2)CCCN3C(=O)C2CCC2)CC1	x	x	14.6µM*	x	14.6µM*
COC(=O)C1CCN(C(=O)COC(=O)c2oc3ccc(OC)cc3c2C)CC1	-0.7%	12.2	-25.2%	7.6%	-18.4%
O=C(NCCSc1c[nH]c2ccccc12)c1ccc(Br)o1	0.0%	-9.8	u	13.2%	5.2%
COc1cc2c3nc4n(c(=O)c3n(CC(=O)NCC3CCCO3)c2cc1OC)CCS4 (stereo not given)	13.6%	26.2	3.1%	20.1%	-1.2%
